Source: PubChem BioAssay AID1850 (Southern Research Specialized Biocontainment Screening …, 2009)
Values joined by “and” are separate entries in the source; they are usually repeats but may differ in a detail not shown here. Equal entries are not always repeated. About 1,000 (0.32%) of roughly 310,000 compounds were called active. The rule behind the calls is not given here. The list is a sample of the results. Potency and affinity values are given separately.

Assay: Inhibition of PhoP regulon, Salmonella typhi GFP reporter cells, confirmation, 4 h (AID 1850);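 note: 0% = induced wells with vehicle and 100% = uninduced wells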
Details: Salmonella Typhi PhoP-promoter GFP reporter, fluorescence, at 50 µM, hits give high values

Compound	inhibition
Cc1ccc(C(=O)C(C)OC(=O)Cn2cnc3c2c(=O)n(C)c(=O)n3C)cc1 (centres undefined)	2.25% (inactive)
COc1cc(CNc2cccc(C(=O)O)c2)cc(Br)c1OCC(=O)NC(C)(C)C	-9.24% (inactive)
COC(=O)c1cc(CN2CCN(c3ccccc3C)CC2)ccc1O	-3.53% (inactive)
Cc1ccc(-c2cc(=O)c3ccccc3[nH]2)cc1	10.7% (inactive)
COc1ccc(Cc2nc3ccccc3n2CC(=O)N/N=C/c2ccc(C)cc2O)cc1OC	-7.1% (inactive)
C/C(=N\NC(=S)NCc1ccccc1)c1ccc(Cl)s1	9% (inactive)
Cc1cc(C)n(-c2nncn2/N=C/c2ccccc2F)n1	-6.07% (inactive)
O=C(Nc1ccccc1C(=O)N1CCOCC1)C1CC(=O)N(C2CCCC2)C1 (centres undefined)	-0.19% (inactive)
COc1ccc([N+](=O)[O-])cc1C(=O)NCCOc1ccc(Cl)cc1	-0.6% (inactive)
CC(NCC(O)COC1CCC(C(C)(C)C)CC1)c1ccccc1 (centres undefined)	0.36% (inactive)
COc1ccc(C2/C=C\CN(Cc3ccncc3)CC(=O)N2Cc2ccc(F)cc2)cc1 (centres undefined)	-5.33% (inactive)
COc1ccc(Cl)cc1C(=O)NCC(C)C	-5.89% (inactive)
O=C(CCC(=O)N1CCCCC1)Nc1nnc(C2CCCCC2)s1	8.14% (inactive)
CCCN1C(=O)/C(=C/c2cc(C)n(C)c2C)SC1=Nc1ccc(OC)cc1	0.64% (inactive)
CNC(=O)CC1C(=O)N(c2ccc(Cl)cc2)C(=S)N1CCc1ccc(OC)c(OC)c1 (centres undefined)	-0.64% (inactive)
O=C(NC1CCCC1)c1ccc(S(=O)(=O)N2CCOCC2)cc1	-6.82% (inactive)
CCCCSCc1nc2ccccn2c1Br	0.1% (inactive)
CCn1cc(C(=O)O)c(=O)c2cc(F)c(N3CCN(S(=O)(=O)c4ccc5c(c4)OCCO5)CC3)cc21	9.21% (inactive)
CCn1cc(C(=O)O)c(=O)c2cc(F)c(N3CCN(C(=S)NC(=O)c4ccc(F)cc4)CC3)cc21	9.94% (inactive)
CC(=O)N1CCN(c2cc3c(cc2F)c(=O)c(C(=O)O)cn3C2CC2)CC1	0.5% (inactive)

Compound	inhibition
CCn1cc(C(=O)O)c(=O)c2cc(F)c(N3CCN(C(=S)NC(=O)c4ccc(F)c(F)c4)CC3)cc21	1.24% (inactive)
CCCOc1ccc(C(=O)NC(=S)N2CCN(c3cc4c(cc3F)c(=O)c(C(=O)O)cn4CC)CC2)cc1	15.1% (inactive)
CCn1cc(C(=O)O)c(=O)c2cnc(N3CCN(C(=S)NC(=O)c4ccc(Br)cc4)CC3)nc21	5.97% (inactive)
COc1ccc(NC(=O)C2CCCN(S(=O)(=O)c3ccccc3)C2)c(OC)c1 (centres undefined)	0.45% (inactive)
O=C1C2CCCN2C(c2cccnc2)N1c1nccs1 (centres undefined)	0.12% (inactive)
CCOc1cc(C(=O)Nc2nnc(S(=O)(=O)N3CCOCC3)s2)cc(OCC)c1OCC	-12.6% (inactive)
CCc1ccc(NC(=O)COC(=O)/C(=C/c2ccccc2OC)c2ccccc2)cc1	-5.82% (inactive)
CCn1c(C)nnc1SCC(=O)Nc1ccc2c(c1)OCCO2	11.2% (inactive)
Cc1onc(-c2ccccc2)c1C(=O)N1CCC(CO)(Cc2ccccc2)CC1	-9.9% (inactive)
CCC(=O)Nc1ccc2c(c1)nc(CCN1CCCCC1)n2C	0.58% (inactive)
Nc1nc(F)nc2c1ncn2[C@@H]1O[C@H](CO)[C@@H](O)[C@@H]1O	-2.76% (inactive)
Nc1cnn(C2OC(CO)C(O)C2O)c(=O)n1 (centres undefined)	2.98% (inactive)
Nc1ccn([C@@H]2O[C@H](CO)[C@@H](O)C2O)c(=O)n1 (some centres undefined)	6.26% (inactive)
Nc1ccn([C@@H]2O[C@H](CO)[C@@H](O)[C@@H]2O)c(=O)n1	1.39% (inactive) and -1.71% (inactive)
Nc1nc(Cl)nc2c1ncn2[C@@H]1O[C@H](CO)[C@@H](O)[C@H]1O	19.8% (inactive) and 8.46% (inactive)
NC(=O)c1ncn([C@@H]2O[C@H](CO)[C@@H](O)[C@H]2O)c1O	4.75% (inactive)
Cc1ccc(Cn2nnnc2CN2CCC(n3nnc4cc(C)ccc43)CC2)cc1	-8.85% (inactive)
CCOC(=O)c1ccc(CNC(=O)c2n[nH]c(=O)c3ccccc23)o1	-3.19% (inactive)
O=C(Nc1cccc(-c2nc3ccccc3s2)c1)c1ccc2c(c1)OCO2	-3.82% (inactive)
COc1ccc(N=C2SCC(c3ccc([N+](=O)[O-])cc3)=NN2CCO)cc1	7.19% (inactive)

Compound	inhibition
O=C(CN1CCN(S(=O)(=O)c2ccc(Br)cc2)CC1)N/N=C/c1ccco1	-9.02% (inactive)
O=C(O)COCC(=O)N1CCN(c2cc(C(F)(F)F)nc3ccccc23)CC1	1.72% (inactive)
CC(=O)NCCC(=O)Nc1nc2c(ccc3ccccc32)s1	9.9% (inactive)
O=C(N/C(=C/c1ccco1)C(=O)N1CCCCCC1)c1ccccc1	2.51% (inactive)
O=C1c2ccccc2C(=O)N1CCCc1c[nH]c2ccccc12	-2.4% (inactive)
O=C(NCc1cccc(C(F)(F)F)c1)C1CCCN(c2cnccn2)C1 (centres undefined)	3.94% (inactive)
Cc1ccc2[nH]c3c(N4CCN(Cc5ccccc5)CC4)ncnc3c2c1	11.1% (inactive)
Cc1ccc2c(c1)[nH]c1c(N3CCN(Cc4ccccc4)CC3)ncnc12	6.98% (inactive)
Cc1ccc(NC(=O)c2ccc3snnc3c2)cc1	-2.31% (inactive)
COc1ccccc1N1CCN(C(=O)CN2C(=O)c3ccccc3S2(=O)=O)CC1	-8.97% (inactive)
Cc1cc(Nc2ccccc2)nc2cc(O)ccc12	11.4% (inactive)
Cc1cccc(NC(=S)N(C)C)c1C	17.9% (inactive)
Cc1cccc(Nc2nc3ccccc3s2)c1C	-1.36% (inactive)
Cc1cc(Nc2ccccc2O)c2ccccc2n1	6.66% (inactive)
O=C(CSC1=NNC(c2ccccn2)S1)Nc1ccc(C(F)(F)F)cc1 (centres undefined)	3.27% (inactive)
Cc1cc(C)c2cc(C(=O)N3CCC(C(=O)c4ccc(F)cc4)CC3)[nH]c2c1	2.06% (inactive)
O=C1c2ccccc2NC(c2ccccc2O)N1O (centres undefined)	-4.51% (inactive)
N/C(=N\N=C/c1ccc(Br)cc1)N/N=C\c1ccc(Br)cc1	-6.33% (inactive)
O=C(N/N=C\c1ccc(F)cc1)c1ccc(F)cc1	23.4% (inactive)
